In the supplement of paper PMC12350171:
Counter-ions that a name gives are not always drawn. Unmarked numbers belong to inactive results.

Key:
Settings in all cases: 20 µM
[1] = test system: Shigella flexneri; assay: growth AUC normalised to DMSO control (fraction of control); higher = less growth inhibition, active = hit call of the paper
Procedure, shortened: (§1)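 Hemin and NAD were added to the medium for Haemophilus parainfluenzae. All pathogens, after two anaerobic passages, were inoculated at a starting OD578 of 0.01 into pre-reduced mGAM plates with 20 μM compound and 1% DMSO under breathable seals, and OD578 was read hourly for 24 h in three biological replicates. AUC of each growth curve was obtained with the trapezoidal rule up to the exponential-to-stationary transition and normalised to DMSO controls from the same plate.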

[2] = test system: Vibrio cholerae; assay: as above
Procedure, shortened: as §1

[3] = test system: Yersinia pseudotuberculosis; assay: as above
Procedure, shortened: as §1

[4] = test system: P. vulgatus WT; assay: growth AUC normalised to DMSO control (median) (fraction of control); higher = less growth inhibition, active = hit call of the paper
Procedure, shortened: (§2)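 Area under the growth curve, calculated by the trapezoidal rule up to entry into stationary phase, was normalised to vehicle wells on the same plate. Strains had been passaged twice overnight without oxygen and then grown in mGAM in 96-well plates from OD578 0.01, each with an approved-drug library compound at 20 μM in 1% DMSO. OD578 was read hourly over 24 h in an anaerobic incubator, and the median of three biological replicates is given.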

[5] = test system: S. enterica typhimurium WT; assay: as above
Procedure, shortened: as §2

[6] = test system: S. enterica typhimurium tolC KO; assay: as above
Procedure, shortened: as §2

[7] = test system: P. vulgatus RND KO; assay: as above
Procedure, shortened: as §2
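Throughout, for growth AUC normalised to DMSO control (median): active when median AUC fell below 0.1.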

Structure (SMILES) | growth AUC normalised to DMSO control [1] | growth AUC normalised to DMSO control [2] | growth AUC normalised to DMSO control [3] | growth AUC normalised to DMSO control [4] | growth AUC normalised to DMSO control [5] | growth AUC normalised to DMSO control [6] | growth AUC normalised to DMSO control [7]
C[C@H]1[C@H](NC(=O)/C(=N\OC(C)(C)C(=O)O)c2csc(N)n2)C(=O)N1S(=O)(=O)O [Aztreonam] | 0.0599 (active) | 0.773 (active) | 0.135 (active) | 0.134 | – | – | –
COc1cc([C@@H]2c3cc4c(cc3[C@@H](O[C@@H]3O[C@@H]5CO[C@@H](C)O[C@H]5[C@H](O)[C@H]3O)[C@H]3COC(=O)[C@H]23)OCO4)cc(OC)c1O [Etoposide] | 1.03 | 1.02 | 0.99 | 1.09 | 1 | 0.0378 (active) | –
CCOC(=O)[C@H](CCc1ccccc1)N[C@@H](C)C(=O)N1[C@H](C(=O)O)C[C@H]2CCCC[C@@H]21 [Trandolapril] | – | – | – | 0.992 | 1.01 | 0.998 | 0.986
CCN(CC)C(=O)c1cccnc1 [Nikethamide] | – | – | – | 1 | 1 | 1.01 | 0.992
NS(=O)(=O)c1cc(C(=O)NN2C[C@@H]3[C@H]4CC[C@H](C4)[C@@H]3C2)ccc1Cl [Tripamide] | – | – | – | 1.07 | 0.999 | 0.975 | 1.02
CC(C)OC(=O)C(C)(C)Oc1ccc(C(=O)c2ccc(Cl)cc2)cc1 [Fenofibrate] | 0.971 | 1 | 0.992 | 1.01 | 1 | 0.94 | 0.996
N[C@H](Cc1ccccc1)C(=O)O [D-phenylalanine] | – | – | – | 0.985 | 0.995 | 1 | 0.996
O=C1C(=O)c2ccccc2C(O)=C1C1CCC(c2ccc(Cl)cc2)CC1 (configuration not stated) [Atovaquone] | 0.976 | – | 0.993 | 1.02 | 0.992 | 1.01 | 1.02
CCOC(=O)CC(=O)N1CCSC1COc1ccccc1OC (configuration not stated) [Moguisteine] | – | – | – | 0.965 | 1.01 | 0.986 | 0.965
CCCCS(=O)(=O)N[C@@H](Cc1ccc(OCCCCC2CCNCC2)cc1)C(=O)O [Tirofiban hydrochloride] | – | – | – | 0.99 | 0.989 | 0.964 | 0.994
CC(=O)Oc1ccc(C(c2ccc(OC(C)=O)cc2)c2ccccn2)cc1 [Bisacodyl] | 1.01 | 0.991 | 1.01 | 1.04 | 1.01 | 1.01 | 1.02
CN1C(C(=O)Nc2ccccn2)=C(O)c2sccc2S1(=O)=O [Tenoxicam] | 0.94 | 0.791 (active) | 0.993 | 0.969 | 1 | 0.956 | 0.97
Nc1c2ccccc2nc2ccccc12 [Aminacrine] | – | – | – | 1.02 | 0.902 | 0.903 | 1.07
O=C1c2c(O)ccc(O)c2C(=O)c2c(NCCNCCO)ccc(NCCNCCO)c21 [Mitoxantrone dihydrochloride] | – | – | – | 1.04 | 1 | 0.999 | 1.11
CN(C)c1cc(NC(=O)CNC(C)(C)C)c(O)c2c1C[C@H]1C[C@H]3[C@H](N(C)C)C(=O)C(C(N)=O)=C(O)[C@@]3(O)C(=O)C1=C2O [Tigecycline] | – | – | – | 0.997 | 0.995 | 0.997 | 0.987
Cn1c(=O)c2[nH]cnc2n(C)c1=O [Aminophylline] | 1.03 | 1.03 | 0.979 | 1.05 | 0.993 | 1.01 | 1.03
C=C(CC)C(=O)c1ccc(OCC(=O)O)c(Cl)c1Cl [Ethacrynic acid] | 0.998 | 1.02 | – | 1.01 | 1 | 1.02 | 0.994
CCCc1c2oc(C(=O)O)cc(=O)c2cc2c(=O)cc(C(=O)O)n(CC)c12 [Nedocromil sodium] | – | – | – | 1.03 | 0.992 | 0.995 | 1.02
O=c1[nH]cnc2c1ncn2[C@H]1CC[C@@H](CO)O1 [Didanosine] | 1.01 | 1.04 | 0.73 (active) | 0.973 | 0.992 | 0.949 | 1
Cc1ncc([N+](=O)[O-])n1CCO [Metronidazole] | – | – | 1 | 0.0126 (active) | 1.04 | 0.991 | 0.0156 (active)

Structure (SMILES) | growth AUC normalised to DMSO control [1] | growth AUC normalised to DMSO control [2] | growth AUC normalised to DMSO control [3] | growth AUC normalised to DMSO control [4] | growth AUC normalised to DMSO control [5] | growth AUC normalised to DMSO control [6] | growth AUC normalised to DMSO control [7]
CCC1(c2ccccc2)C(=O)NCNC1=O [Primidone] | 0.971 | 0.976 | 0.951 | 1 | 1 | 0.997 | 1
CCCC(=O)OCOC(=O)C1=C(C)NC(C)=C(C(=O)OC)C1c1cccc(Cl)c1Cl (configuration not stated) [Clevidipine] | – | – | – | 0.992 | 0.98 | 1 | 0.986
N[C@@H](Cc1ccc(O)c(O)c1)C(=O)O [Levodopa] | 1 | 0.991 | 0.99 | 0.996 | 0.973 | 0.996 | 1.01
N=C(N)Nc1ccc(C(=O)Oc2ccc3cc(C(=N)N)ccc3c2)cc1 [Nafamostat Mesylate] | – | – | – | 1.03 | 0.997 | 0.999 | 1.11
O=c1cc(-c2ccc(O)c(O)c2)oc2cc(O)cc(O)c12 [Luteolin] | 1 | 0.976 | 0.978 | 1.02 | 0.993 | 0.878 | 0.987
COC1=CC(=O)C[C@@H](C)[C@]12Oc1c(Cl)c(OC)cc(OC)c1C2=O [Griseofulvin] | 0.998 | 0.99 | 1.03 | 0.976 | 1 | 0.996 | 0.99
O=C(O)c1cc(/N=N/c2ccc(S(=O)(=O)Nc3ccccn3)cc2)ccc1O [Sulfasalazine] | 1.01 | 1.01 | 0.99 | 1.02 | 1.01 | 1.01 | 1
NNc1nncc2ccccc12 [Hydralazine hydrochloride] | 1.04 | 1.06 | 1.03 | 1.04 | 0.996 | 0.992 | 1.01
O=C1[C@H]2CCCC[C@H]2C(=O)N1CCCCN1CCN(c2nsc3ccccc23)CC1 [Perospirone hydrochloride] | – | – | – | 0.986 | 0.998 | 0.98 | 0.997
Cc1cn([C@H]2C[C@H](N=[N+]=[N-])[C@@H](CO)O2)c(=O)[nH]c1=O [Zidovudine] | 0.155 (active) | 0.956 | 0.781 (active) | 0.986 | 0.304 | – | –
N[C@@H](CSCCCO)C(=O)O [Fudosteine] | – | – | – | 0.987 | 0.996 | 1 | 1
CC[C@H]1OC(=O)C[C@@H](O)[C@H](C)[C@@H](O[C@@H]2O[C@H](C)[C@@H](O[C@H]3C[C@@](C)(O)[C@@H](O)[C@H](C)O3)[C@H](N(C)C)[C@H]2O)[C@@H](CC=O)C[C@@H](C)C(=O)/C=C/C(C)=C/[C@@H]1CO[C@@H]1O[C@H](C)[C@@H](O)[C@@H](OC)[C@H]1OC [Tylosin] | – | – | – | 0.0123 (active) | 0.997 | 0.721 | 0.015 (active)
Cc1cc(/C=C/c2ccc3cc(N(C)C)ccc3[n+]2C)c(C)n1-c1ccccc1 [Pyrvinium pamoate] | – | 0.865 | – | 1.08 | 1.02 | 0.61 | 1.01
O=C(Oc1ccccc1)c1ccccc1O [Phenyl salicylate] | – | – | – | 1.06 | 1.01 | 0.975 | 1.03
O=C(C1CCCCC1)N1CC(=O)N2CCc3ccccc3C2C1 (configuration not stated) [Praziquantel] | – | – | 0.996 | 1.03 | 1.01 | 0.997 | 0.997
CCN(CC)C(=O)C1(c2ccccc2)CC1CN (configuration not stated) [Milnacipran hydrochloride] | – | – | – | 1.01 | 0.999 | 1 | 1.02
CN/C(=N\CCSCc1nc[nH]c1C)NC#N [Cimetidine] | 0.992 | 1 | 1 | 1.02 | 1 | 0.996 | 0.995
O=C(O)c1cccnc1 [Niacin] | 1.02 | 1.06 | 0.993 | 1.09 | 1.02 | 0.985 | 1.05
C[C@]12CC[C@@H]3c4ccc(O)cc4CC[C@H]3[C@@H]1C[C@@H](O)[C@@H]2O [Estriol] | – | 1.02 | 1.01 | 0.978 | 1 | 0.993 | 0.979
